Data as given in ChEMBL document CHEMBL3433997, “St. Jude Leishmania screening dataset” (2016).

Legend:
Format in all cases: functional
[1] = target: Solute carrier family 2, facilitated glucose transporter member 1 (Homo sapiens) (UniProt P11166); assay: ST_JUDE_LEISH: Cytotoxicity at 2uM final concentration against transgenic Leishmania Mexicana promastigotes LmGLUT1 that are glucose transport deficient and complemented with the human glucose transporter GLUT1. Activity is measured by DNA content using SYBR green in vitro
Sequence of Solute carrier family 2, facilitated glucose transporter member 1 (Homo sapiens) (P11166 whole entry): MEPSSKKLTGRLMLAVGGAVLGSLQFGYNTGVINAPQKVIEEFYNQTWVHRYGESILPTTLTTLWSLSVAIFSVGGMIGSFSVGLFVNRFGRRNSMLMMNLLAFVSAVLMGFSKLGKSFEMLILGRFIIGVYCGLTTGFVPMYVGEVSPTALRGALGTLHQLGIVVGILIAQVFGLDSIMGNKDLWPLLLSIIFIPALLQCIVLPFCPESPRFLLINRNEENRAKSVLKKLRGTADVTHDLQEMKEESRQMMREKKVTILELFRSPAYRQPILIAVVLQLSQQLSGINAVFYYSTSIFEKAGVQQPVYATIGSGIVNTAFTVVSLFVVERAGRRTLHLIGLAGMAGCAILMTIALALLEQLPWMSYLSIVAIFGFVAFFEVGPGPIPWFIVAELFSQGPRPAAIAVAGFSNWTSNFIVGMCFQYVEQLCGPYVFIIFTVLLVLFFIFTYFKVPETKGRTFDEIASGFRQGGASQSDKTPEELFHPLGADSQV

[2] = target: Hexose transporter 1 (Plasmodium falciparum) (UniProt O97467); assay: ST_JUDE_LEISH: Cytotoxicity at 2uM final concentration against transgenic Leishmania Mexicana promastigotes LmPfHT that are glucose transport deficient and complemented with the Plasmodium falciparum hexose transporter. Activity is measured by DNA content using SYBR green in vitro
[3] = target: Glucose transporter (Leishmania mexicana) (UniProt O61059); assay: ST_JUDE_LEISH: Cytotoxicity at 2uM final concentration against transgenic Leishmania Mexicana promastigotes LmGT2 that are glucose transport deficient and complemented with the L. Mexicana glucose transporter 2. Activity is measured by DNA content using SYBR green in vitro

SMILES | inhibition [1] [%] | inhibition [2] [%] | inhibition [3] [%]
CC(C)Sc1ccc(Cl)cc1CON1C(=N)N=C(N)NC1(C)C | 2.72 | 2.18 | 0.87
CCNc1cc(C(=O)N[C@@H](Cc2ccccc2)[C@H](O)CNC(C)Cc2cccc(Cl)c2)cc(N2CCCCS2(=O)=O)c1 (stereo partly specified) | 0.81 | 2.5 | -1.63
CC(C)(Oc1c(C2CCN(CCCCNC(=O)c3ccc(-c4ccc(C#N)cc4)cc3)CC2)ccc2c1CCCC2)C(N)=O | 0.07 | 0.7 | -1.31
COc1nc(Nc2cccc(C)c2)nc(OC)n1 | -0.24 | 0.66 | 0.95
O=C(Nc1ccc(OCc2ccccc2)cc1)c1nc2ccccc2nc1Cl | 1.33 | 1.29 | 1.34
CC(C)(CNC(=O)/C=C/c1ccc(Cl)c(Cl)c1)CNc1cc(=O)c2ccccc2[nH]1 | -0.77 | 0.05 | -2.49
COc1ccc(CCNCCCCCNCCCc2ccc(Cl)cc2)cc1OC | -1.33 | -1.18 | 0.25
Cc1n[nH]c2ccc(-c3ccc4nccc(N5CCC(N)CC5)c4c3)cc12 | -2.13 | -0.1 | -3.17
O=C(c1ccc(Cl)c(Cl)c1)N1CCc2c([nH]c3ccccc23)C1CN1CCCC1 (stereo unspecified) | 4.26 | 5.06 | 3.77
COc1ccc(CNCc2ccc(-c3ccc(-c4nc5cccc(C)c5[nH]4)cc3)cc2)cc1 | 18.1 | 17.2 | 10.3
CN(C)CCCOc1c(C(C)(C)C)cc(-c2cc(C(C)(C)C)c(OCCCN(C)C)c(C(C)(C)C)c2)cc1C(C)(C)C | 7.07 | 4.77 | 3.12
c1cc(-c2ccc(CNCCCN3CCOCC3)cc2)cc(-c2nc3ccccc3[nH]2)c1 | 1.09 | -0.33 | 2.29
CCN(c1ccccc1)S(=O)(=O)c1ccc(NC(=O)c2cc(-c3cc(C)ccc3O)n[nH]2)cc1 | -1.82 | 5.38 | -1.84
Cn1c2c(c3ccccc31)CN(CCC1(c3ccc(Cl)c(Cl)c3)CN(C(=O)c3ccccc3)CCO1)CC2 (stereo unspecified) | 2.15 | 1.72 | 2.38
CCOc1cc(CC)ccc1C1CCN(CCN2CCC(NC(=O)c3ccc(-c4ccc(C(C)=O)cc4)cc3)CC2)CC1 | 1.17 | 1.9 | 1.24
CC(=O)Nc1ccc(NC(=O)c2cc(-c3cc(Cl)ccc3O)n[nH]2)cc1 | -0.41 | -0.51 | 2.29
COc1ccc(CN(C)CCOc2ccc(NC(=O)c3cccc4c(=O)cc(-c5ccccc5)[nH]c34)cc2)cc1OC | 0.9 | 0.96 | 1.24
